Where a name gives a salt, the structure may show the parent alone. ± gives the standard deviation or the standard deviation of the averaged measurements.
Tests used:
Conditions in all cases: 25 µM; exposure: 24-48 hpf
[1] = tested on: Danio rerio Tg(wt1b:EGFP) embryo, pronephros; experiment: glomerular separation, fold change vs DMSO control; higher = glomeruli further apart (abnormal)
How it was run: (§1)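 Distances and angles describing the pronephros were computed by a Fiji macro from 16 reference points set manually on maximum projections of dorsal images. These images came from dechorionated Tg(wt1b:EGFP) zebrafish embryos held in agarose-filled 96-well plates after exposure to 25 μM compound in 0.5% DMSO, in HEPES-buffered E3 with 0.003% PTU, from 24 to 48 hpf at 28.5°C. Any value more than 2 SD from the feature mean was excluded. Features are stated as fold change relative to the mean of same-day DMSO-treated embryos.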

[2] = tested on: Danio rerio Tg(wt1b:EGFP) embryo, pronephros; experiment: glomerular width (mean of left and right), fold change vs DMSO control; higher = wider glomerulus
How it was run: as §1

[3] = tested on: Danio rerio Tg(wt1b:EGFP) embryo, pronephros; experiment: fraction of imaged embryos annotated as normal kidney; higher = less nephrotoxic; extreme values may be limits of the assay
How it was run: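 Zebrafish embryos carrying Tg(wt1b:EGFP) were dechorionated and exposed to 25 μM compound (0.5% DMSO) between 24 and 48 hpf at 28.5°C. Their pronephroi were imaged by widefield fluorescence, and each embryo was classed by hand from maximum projections. The measure is the fraction of embryos per treatment falling in the normal-kidney category.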

[4] = tested on: Danio rerio Tg(wt1b:EGFP) embryo, pronephros; experiment: pronephric angle neck segment to proximal convoluted tubule (mean of left and right), fold change vs DMSO control; higher = larger pronephric angle
How it was run: as §1

Compound	glomerular separation [1]	glomerular width [2]	fraction of imaged embryos annotated as normal kidney [3]	pronephric angle neck segment [4]
Cc1cc2cc3c(C)cc(=O)oc3c(C)c2o1 [Trioxsalen]	0.97 ± 0.24	1.019 ± 0.01	0.917	1.03 ± 0.049
C[C@@H]1C[C@H]2[C@@H]3C[C@H](F)C4=CC(=O)C=C[C@]4(C)[C@@]3(F)[C@@H](O)C[C@]2(C)[C@@]1(O)C(=O)COC(=O)C(C)(C)C [Flumethasone pivalate]	1.2 ± 0.37	1.04 ± 0.015	0.25	0.989 ± 0.0085
C[C@]12C[C@H](O)[C@H]3[C@@H](CCC4=CC(=O)CC[C@@]43C)[C@@H]1CC[C@@H]2C(=O)CO [Corticosterone]	1.36 ± 0.4	1.13 ± 0.026	0.417	1.01 ± 0.019
CO[C@H]1/C=C/O[C@@]2(C)Oc3c(C)c(O)c4c(c3C2=O)C2=NC3(CCN(CC(C)C)CC3)NC2=C(NC(=O)/C(C)=C\C=C\[C@H](C)[C@H](O)[C@@H](C)[C@@H](O)[C@@H](C)[C@H](OC(C)=O)[C@@H]1C)C4=O [Rifabutin]	1.4 ± 0.24	0.94 ± 0.1	0.583	1.06 ± 0.011
CCN(CCO)CCCC(C)Nc1ccnc2cc(Cl)ccc12 (stereo unspecified) [Hydroxychloroquine sulfate]	1.03 ± 0.49	1.038 ± 0.0043	0.833	0.935 ± 0.055
CCOc1ccccc1OC(c1ccccc1)C1CNCCO1 (stereo unspecified) [Reboxetine mesylate]	1.16 ± 0.43	1 ± 0.077	0.909	0.99 ± 0.0046
C[N+](C)(C)CCCCCC[N+](C)(C)C [Hexamethonium dibromide dihydrate]	0.932 ± 0.3	1.09 ± 0.035	0.667	0.997 ± 0.041
CC(=O)c1ccc2c(c1)N(CCCN1CCC(CCO)CC1)c1ccccc1S2 [Piperacetazine]	0.868 ± 0.28	0.976 ± 0.023	0.833	1.01 ± 0.081
CC[C@@H](CO)NCCN[C@@H](CC)CO [Ethambutol dihydrochloride]	1.28 ± 0.4	0.965 ± 0.028	0.75	1.02 ± 0.076
Nc1ccc(S(=O)(=O)Nc2cnc3ccccc3n2)cc1 [Sulfaquinoxaline sodium salt]	0.886 ± 0.3	0.97 ± 0.033	1	1.09 ± 0.012
CCC1(C)CC(=O)NC1=O (stereo unspecified) [Ethosuximide]	0.979 ± 0.37	1.07 ± 0.029	0.833	0.972 ± 0.013
CC(=O)[C@H]1CC[C@H]2[C@@H]3C[C@H](C)C4=CC(=O)CC[C@]4(C)[C@H]3[C@@H](O)C[C@]12C [Medrysone]	1.02 ± 0.44	1.17 ± 0.072	0.417	0.957 ± 0.019
CCCCOc1ccc(CC(=O)NO)cc1 [Bufexamac]	1.11 ± 0.37	1.015 ± 0.0014	0.75	0.9927 ± 0.0019
CO[C@@H]1[C@@H](OC(N)=O)[C@@H](O)[C@H](Oc2ccc3c(O)c(NC(=O)c4ccc(O)c(CC=C(C)C)c4)c(=O)oc3c2C)OC1(C)C [Novobiocin sodium salt]	0.71 ± 0.24	1.06 ± 0.038	0.75	0.9784 ± 0.0046
CN1CCN(C(c2ccccc2)c2ccccc2)CC1 [Cyclizine hydrochloride]	0.835 ± 0.14	0.9853 ± 0.0046	0.833	0.952 ± 0.018
NC(=O)OCC(O)COc1ccc(Cl)cc1 (stereo unspecified) [Chlorphensin carbamate]	0.973 ± 0.47	0.982 ± 0.071	0.833	1.12 ± 0.099
C=CC[N@@+]12CC[C@@]34c5ccccc5N5/C=C6/[C@H]7C[C@H]8[C@@]9(CC[N@@+]8(CC=C)C/C7=C/CO)c7ccccc7N(/C=C(/[C@@H](C[C@@H]31)/C(=C\CO)C2)[C@H]54)[C@@H]69 [Alcuronium chloride]	1.23 ± 0.57	1.03 ± 0.052	0.833	0.958 ± 0.03
Cn1c(=O)c2c(ncn2C)n(C)c1=O [Caffeine]	0.852 ± 0.19	0.921 ± 0.018	0.9	1.05 ± 0.099
CC1(C)S[C@@H]2[C@H](NC(=O)[C@H](N)c3ccccc3)C(=O)N2[C@H]1C(=O)O [Ampicillin trihydrate]	0.924 ± 0.41	1.03 ± 0.016	0.917	1.03 ± 0.025
Cn1c(=O)c2nc[nH]c2n(C)c1=O [Theophylline monohydrate]	0.92 ± 0.21	0.999 ± 0.047	1	1 ± 0.011
Cc1cc(C)nc(NS(=O)(=O)c2ccc(N)cc2)n1 [Sulfamethazine sodium salt]	1.11 ± 0.43	1.08 ± 0.048	0.917	1.01 ± 0.031
CN1CCCC(CC2c3ccccc3Sc3ccccc32)C1 (stereo unspecified) [Metixene hydrochloride]	0.961 ± 0.25	1 ± 0.021	1	0.953 ± 0.044
CC(C)C[C@H](NC(=O)[C@@H](O)[C@H](N)Cc1ccccc1)C(=O)O [Ubenimex]	1.12 ± 0.52	1.01 ± 0.048	0.833	1.01 ± 0.028
CN(C)CCc1c[nH]c2ccc(C[C@H]3COC(=O)N3)cc12 [Zolmitriptan]	0.75 ± 0.13	0.941 ± 0.034	0.833	1.03 ± 0.019

From the supplement of paper PMC7366291
